{"source": "the supplement of paper PMC4206461", "data": [{"test_system": "Pseudomonas aeruginosa PA14 wild type", "test": "respiration area under curve with compound as sole nitrogen source, 24 h (OmniLog AUC (arbitrary units)); higher = more respiration / better utilisation as nitrogen source, active = 2000 or more", "protocol": "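Biolog Phenotype MicroArray plates PM6-PM8: each di/tripeptide is the sole nitrogen source (IF-0 medium with succinate/ferric citrate and dye mix A). Tetrazolium reduction was read in the OmniLog every 15 min for 24 h at 37°C and summarised as area under the respiration curve (arbitrary units). The paper counts values below 2000 as no respiration and above 8000 as solid respiration. Replicate datasets are averaged.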", "values": [{"smiles": "CC[C@H](C)[C@H](N)C(=O)N[C@H](C(=O)O)[C@@H](C)CC", "note": "(plate: PM6)", "respiration area under curve": "2030 (active)"}, {"smiles": "N[C@@H](CO)C(=O)N1CCC[C@H]1C(=O)O", "note": "(plate: PM7)", "respiration area under curve": "14600 (active)"}, {"smiles": "CC(C)C[C@H](N)C(=O)N[C@H](CC(C)C)C(=O)O", "note": "(plate: PM8)", "respiration area under curve": "0 (inactive)"}, {"smiles": "NCC(=O)NCC(=O)N[C@@H](Cc1ccccc1)C(=O)O", "note": "(plate: PM8)", "respiration area under curve": "9740 (active)"}, {"smiles": "N[C@@H](Cc1ccccc1)C(=O)N[C@@H](Cc1ccccc1)C(=O)O", "note": "(plate: PM7)", "respiration area under curve": "5220 (active)"}, {"smiles": "CC(C)C[C@H](NC(=O)[C@@H](C)N)C(=O)O", "note": "(plate: PM8)", "respiration area under curve": "626 (inactive)"}, {"smiles": "N[C@@H](CO)C(=O)NCC(=O)O", "note": "(plate: PM7)", "respiration area under curve": "8430 (active)"}, {"smiles": "N[C@@H](Cc1ccccc1)C(=O)N[C@@H](CO)C(=O)O", "note": "(plate: PM7)", "respiration area under curve": "7630 (active)"}, {"smiles": "CC(C)C[C@H](N)C(=O)N[C@@H](CCCN=C(N)N)C(=O)O", "note": "(plate: PM6)", "respiration area under curve": "10200 (active)"}, {"smiles": "CC(C)[C@H](N)C(=O)N[C@H](C(=O)O)C(C)C", "note": "(plate: PM7)", "respiration area under curve": "9240 (active)"}, {"smiles": "N[C@@H](Cc1ccc(O)cc1)C(=O)NCC(=O)O", "note": "(plate: PM7)", "respiration area under curve": "9630 (active)"}, {"smiles": "CSCC[C@H](N)C(=O)N[C@@H](Cc1ccccc1)C(=O)O", "note": "(plate: PM7)", "respiration area under curve": "1400 (inactive)"}, {"smiles": "CC(C)C[C@H](NC(=O)[C@@H](N)CO)C(=O)O", "note": "(plate: PM7)", "respiration area under curve": "7960 (active)"}, {"smiles": "C[C@@H](N)C(=O)NCC(=O)NCC(=O)O", "note": "(plate: PM8)", "respiration area under curve": "211 (inactive)"}, {"smiles": "CC[C@H](C)[C@H](NC(=O)[C@@H](N)Cc1ccc(O)cc1)C(=O)O", "note": "(plate: PM8)", "respiration area under curve": "6790 (active)"}, {"smiles": "CC(C)C[C@@H](N)C(=O)NCC(=O)O", "note": "(plate: PM8)", "respiration area under curve": "0.4 (inactive)"}, {"smiles": "CSCC[C@H](NC(=O)[C@@H](N)[C@@H](C)O)C(=O)O", "note": "(plate: PM7)", "respiration area under curve": "4960 (active)"}, {"smiles": "NCC(=O)N[C@@H](Cc1ccccc1)C(=O)O", "note": "(plate: PM6)", "respiration area under curve": "2760 (active)"}, {"smiles": "NC(=O)CC[C@H](N)C(=O)N[C@@H](CCC(=O)O)C(=O)O", "note": "(plate: PM8)", "respiration area under curve": "9650 (active)"}, {"smiles": "CC[C@H](C)[C@H](NC(=O)[C@@H](N)C(C)C)C(=O)O", "note": "(plate: PM7)", "respiration area under curve": "9390 (active)"}, {"smiles": "O=C(O)CC[C@H](NC(=O)[C@@H]1CCCN1)C(=O)O", "note": "(plate: PM8)", "respiration area under curve": "7660 (active)"}, {"smiles": "C[C@H](NC(=O)[C@@H](N)Cc1c[nH]c2ccccc12)C(=O)O", "note": "(plate: PM7)", "respiration area under curve": "5630 (active)"}, {"smiles": "N[C@@H](CO)C(=O)N[C@@H](CC(=O)O)C(=O)O", "note": "(plate: PM8)", "respiration area under curve": "4090 (active)"}, {"smiles": "N[C@@H](CO)C(=O)N[C@@H](Cc1ccc(O)cc1)C(=O)O", "note": "(plate: PM7)", "respiration area under curve": "6130 (active)"}, {"smiles": "O=C(O)[C@H](CO)NC(=O)[C@@H]1CCCN1", "note": "(plate: PM8)", "respiration area under curve": "8750 (active)"}, {"smiles": "CC(C)[C@H](NC(=O)[C@@H](N)CCCN=C(N)N)C(=O)O", "note": "(plate: PM6)", "respiration area under curve": "8950 (active)"}, {"smiles": "CC(C)[C@H](NC(=O)CN)C(=O)O", "note": "(plate: PM6)", "respiration area under curve": "4270 (active)"}, {"smiles": "CC(C)[C@H](N)C(=O)N[C@@H](CCC(N)=O)C(=O)O", "note": "(plate: PM8)", "respiration area under curve": "9290 (active)"}, {"smiles": "NC(=O)CC[C@H](NC(=O)[C@@H](N)CCCN=C(N)N)C(=O)O", "note": "(plate: PM6)", "respiration area under curve": "9850 (active)"}, {"smiles": "CC(C)[C@H](NC(=O)[C@@H](N)Cc1ccccc1)C(=O)O", "note": "(plate: PM8)", "respiration area under curve": "6870 (active)"}, {"smiles": "C[C@H](NC(=O)CN)C(=O)O", "note": "(plate: PM6)", "respiration area under curve": "4610 (active)"}, {"smiles": "N[C@@H](CCC(=O)O)C(=O)N[C@@H](Cc1ccc(O)cc1)C(=O)O", "note": "(plate: PM6)", "respiration area under curve": "1140 (inactive)"}, {"smiles": "CSCC[C@H](NC(=O)[C@@H](N)Cc1ccccc1)C(=O)O", "note": "(plate: PM8)", "respiration area under curve": "1220 (inactive)"}, {"smiles": "CC[C@H](C)[C@H](NC(=O)[C@@H](N)Cc1ccccc1)C(=O)O", "note": "(plate: PM7)", "respiration area under curve": "8390 (active)"}, {"smiles": "N[C@@H](CO)C(=O)N[C@@H](CO)C(=O)O", "note": "(plate: PM7)", "respiration area under curve": "8860 (active)"}, {"smiles": "CC(C)C[C@H](NC(=O)[C@@H]1CCCN1)C(=O)O", "note": "(plate: PM7)", "respiration area under curve": "7810 (active)"}, {"smiles": "CC(C)C[C@H](NC(=O)[C@@H](N)C(C)C)C(=O)O", "note": "(plate: PM7)", "respiration area under curve": "9770 (active)"}, {"smiles": "CSCCC(N)C(=O)NC(CCCN=C(N)N)C(=O)O", "note": "(stereo not given) (plate: PM7)", "respiration area under curve": "14600 (active)"}, {"smiles": "C[C@H](N)C(=O)N[C@@H](CO)C(=O)O", "note": "(plate: PM6)", "respiration area under curve": "9550 (active)"}, {"smiles": "CC(C)[C@H](N)C(=O)N[C@@H](CCC(=O)O)C(=O)O", "note": "(plate: PM8)", "respiration area under curve": "5380 (active)"}]}]}
